The nature of test [1]: blockers of polyQ-driven CASP3 activation – cell-based (AID 1583). The settings on record: polyglutamine-induced caspase-3 activation, cell assay; stronger effect = higher value;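 tested at 10 µM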.
Test [2] is described as follows: yeast 75Q aggregation reduction – 75Q-TubU reporter (AID 1593). To be noted: Yeast 75Q polyglutamine aggregation reporter.
Test [3] can be described thus: restoration of touch response, mutant HTT neurons – whole organism, C. elegans mechanosensory neurons, N-terminal huntingtin (AID 1599). The settings on record: C. elegans polyQ-huntingtin mechanosensory neurons, stronger effect = higher value.
Test [4] in a line: blockers of cytochrome c efflux from mitochondria – biochemical, purified mitochondria (AID 1603).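 Also: mouse liver mitochondria challenged with calcium chloride; signal normalized to the plate average as 100%.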 The settings on record: stronger effect = lower value.
Test [5] is described as follows: polyglutamine aggregate formation blockers (AID 1604). To be noted: polyglutamine-induced protein aggregation inhibition assay; stronger effect = higher value; tested at 2.5 µM.
The nature of test [6]: glutamate transport activators, MN-1 cells, MN-1 cell line (AID 1612).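 Also: tested at 1 µM final; 0% = mean of DMSO vehicle wells on each plate; positive means more glutamate uptake than control and negative means less.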 To be noted: MN-1 motor neuron cells, stronger effect = higher value.
Test [7] can be described thus: 75Q-TubH aggregate inhibition, S. cerevisiae, yeast (AID 1616). To be noted: S. cerevisiae 75Q-TubH polyglutamine aggregation suppression; stronger effect = higher value.
Test [8] in a line: P. berghei load reduction in hepatocytes – cell-based, HepG2, luciferase luminescence, HepG2 viability, primary screen (AID 624349; in the data active = parasite load remaining mostly below about 12%, no sharp cut-off; inactive = mostly above about 10%;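 also: 100% = mean of DMSO negative control wells on the same plate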). To be noted: P. berghei liver stage in HepG2, luciferase luminescence, concentration not given here; parasite load remaining: stronger effect = lower value; viability: measured here: HepG2 viability without parasites.
Test [9] has as its target 6-phosphogluconate dehydrogenase, decarboxylating (Homo sapiens) (UniProt P52209). Nature of the test: inhibition of human phosphogluconate dehydrogenase – biochemical, recombinant enzyme, NADPH absorbance, primary screen (AID 1159550). The settings on record: recombinant 6PGD, NADPH absorbance 341 nm; at 10 µM; stronger effect = higher value.
The nature of test [10]: EMT-state selective cytotoxicity in co-culture – imaging, PC-3E GFP, TEM4-18 mCherry, primary screen (AID 1345086;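 active = compounds killing one labelled cell type while sparing the other, by normalised counts and ratio limits, not self-fluorescent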;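 as to all read-outs here: cells exposed to compound for 72 h before imaging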;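 as to red/green cell ratio (normalised): normalised mesenchymal count divided by normalised epithelial count so high means epithelial killing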). The settings on record: PC-3E GFP / TEM4-18 mCherry co-culture, imaging cell counts, at 1 µM; for red/green cell ratio (normalised): actives lie on both sides, counts scaled to control wells, 1 = unselective.
Test [11] deals with Mitogen-activated protein kinase 7 (Homo sapiens) (UniProt Q13164). Nature of the test: Gal4-ERK5 driven luciferase induction – cell-based, HTS, primary screen (AID 1508626;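 active = luciferase signal above three times the same-plate solvent-only control wells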;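 also: luciferase driven by Gal4-ERK5 fusion binding five Gal4 sites before minimal TATA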). The settings on record: HeLa Gal4-ERK5 transactivation, 18 h, at 5 µM, stronger effect = higher value.
Test [12] in a line: viability loss in pontine glioma line – cell-based, SU-DIPG-XIII, MIPE4.0, CellTiter-Glo, qHTS, dose response (AID 1347061; cut-off not given, nearly all actives have AC50 up to about 37 µM;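 also: cells exposed to compound for 48 hours before readout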). To be noted: CellTiter-Glo ATP luminescence.
A short description of test [13]: viability loss in pontine glioma line – cell-based, JHH-DIPG-1, MIPE4.0, CellTiter-Glo, qHTS, dose response (AID 1347062; cut-off not given, nearly all actives have AC50 up to about 27 µM). The settings on record: JHH-DIPG-1 viability, CellTiter-Glo ATP luminescence.
A short description of test [14]: MELAS cybrid and Rieske KO viability enhancers – cell-based, MELAS cybrids, Rieske KO mouse fibroblasts, CellTiter-Glo, primary screen (AID 1508586;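 active = mean z-score across replicates of 1.96 or higher in either the MELAS or the Rieske mutant cell line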;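 also: z relative to plate mean and SD of compound and empty wells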). To be noted: low glucose.
A short description of test [15]: galactose survival enhancers in mitochondrial complex I cybrids – cell-based, galactose medium, ATP luminescence, primary screen (AID 1645843;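 active = z-score of at least 1.8 in each of two replicates, scored against plate mean and spread of sample wells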;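 also: positive z means more ATP and so rescue of galactose-driven cybrid death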). To be noted: complex I mutant cybrid cells, 72 h, stronger effect = higher value.
Test [16] can be described thus: viability loss in pontine glioma line – cell-based, SU-DIPG-XVII, MIPE5.0, CellTiter-Glo, qHTS, dose response (AID 1347060; cut-off not given, nearly all actives have AC50 up to about 26 µM). The settings on record: CellTiter-Glo ATP luminescence.
A short description of test [17]: viability loss in pontine glioma line – cell-based, SU-DIPG-IV, MIPE4.0, CellTiter-Glo, qHTS, dose response (AID 1347063; cut-off not given, nearly all actives have AC50 up to about 30 µM;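 also: compound exposure lasted 48 hours before the viability readout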). The settings on record: CellTiter-Glo ATP luminescence.
Test [18] can be described thus: JHH-DIPG-1 glioma cell viability, MIPE5.0 library, CellTiter-Glo luminescence, qHTS (AID 1347067; cut-off not given, nearly all actives have AC50 up to about 26 µM;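 also: cells exposed to compound for 48 hours before readout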). The settings on record: JHH-DIPG-1 glioma viability, CellTiter-Glo ATP luminescence.
[19] abbreviates: measured here: epithelial PC-3E GFP cell survival.
Setting [20] is: measured here: mesenchymal TEM4-18 mCherry cell survival.
Setting [21] is: MELAS cybrid survival, CellTiter-Glo 48 h, stronger effect = higher value.
[22] abbreviates: Rieske KO mouse fibroblast survival, CellTiter-Glo 72 h.

Several values for one entry are separate records, joined by “and”; a condition that tells them apart may be missing. Identical values can stand only once. Results filed as inconclusive are left out. For part of these data: Results with a measured potency or affinity are listed apart. Activity calls are given as the source filed them.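 The calls were made as follows, unless noted: active = at least 20% inhibition of 6-phosphogluconate dehydrogenase activity; inactive = the rest.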

Mitogen-activated protein kinase 7 (Homo sapiens), sequence (Q13164 whole entry, looked up, the tested form may be a part): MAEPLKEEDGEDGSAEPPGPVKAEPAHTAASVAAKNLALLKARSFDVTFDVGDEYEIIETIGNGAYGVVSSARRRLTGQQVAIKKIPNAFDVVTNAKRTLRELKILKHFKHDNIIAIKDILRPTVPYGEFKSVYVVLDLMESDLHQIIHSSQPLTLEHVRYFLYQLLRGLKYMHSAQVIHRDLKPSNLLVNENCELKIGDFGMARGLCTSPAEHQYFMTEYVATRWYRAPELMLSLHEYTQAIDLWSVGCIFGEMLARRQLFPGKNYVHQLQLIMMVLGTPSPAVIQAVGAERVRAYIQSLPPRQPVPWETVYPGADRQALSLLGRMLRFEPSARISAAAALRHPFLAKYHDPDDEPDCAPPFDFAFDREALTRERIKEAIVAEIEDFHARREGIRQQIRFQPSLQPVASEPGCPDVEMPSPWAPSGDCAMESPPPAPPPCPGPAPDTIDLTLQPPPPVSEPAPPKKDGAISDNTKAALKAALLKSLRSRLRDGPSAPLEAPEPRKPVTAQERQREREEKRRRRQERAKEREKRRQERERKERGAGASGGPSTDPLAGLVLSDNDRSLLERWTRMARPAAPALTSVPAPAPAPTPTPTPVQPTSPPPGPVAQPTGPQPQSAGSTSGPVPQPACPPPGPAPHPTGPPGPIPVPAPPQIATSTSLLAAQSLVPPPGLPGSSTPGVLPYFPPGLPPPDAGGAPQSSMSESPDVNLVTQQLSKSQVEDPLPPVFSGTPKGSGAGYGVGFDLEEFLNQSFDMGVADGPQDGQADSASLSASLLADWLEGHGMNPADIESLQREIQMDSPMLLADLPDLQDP
6-phosphogluconate dehydrogenase, decarboxylating (Homo sapiens), sequence (P52209 whole entry, looked up): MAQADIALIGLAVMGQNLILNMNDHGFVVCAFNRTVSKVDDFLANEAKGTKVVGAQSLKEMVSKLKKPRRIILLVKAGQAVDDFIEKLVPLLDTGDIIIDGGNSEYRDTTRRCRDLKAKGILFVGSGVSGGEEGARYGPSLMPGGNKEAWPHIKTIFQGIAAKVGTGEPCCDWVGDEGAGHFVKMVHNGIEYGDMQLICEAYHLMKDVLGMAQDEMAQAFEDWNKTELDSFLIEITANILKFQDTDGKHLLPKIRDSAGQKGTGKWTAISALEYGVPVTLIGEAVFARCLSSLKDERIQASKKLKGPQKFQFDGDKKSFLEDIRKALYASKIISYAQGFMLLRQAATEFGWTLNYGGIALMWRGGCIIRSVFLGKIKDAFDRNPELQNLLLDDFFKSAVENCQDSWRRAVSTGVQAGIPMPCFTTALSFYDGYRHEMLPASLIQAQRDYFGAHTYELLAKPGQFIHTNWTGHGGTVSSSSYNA

Consider `NC1=NCCN1CC(=O)O`, for which the inhibition in test [1] is 26.8%; in test [9] it was -2.27% (inactive). For the same compound, the score in test [2] came out at 1.43. Moreover, the rescue above control in test [3] amounted to 1.68. Also, the cytochrome c release ratio in [4] worked out at 1.01. This compound yielded an inhibition of aggregation in [5] of 80.3%. The glutamate uptake change in [6] worked out at 12.9%. The same compound had an aggregation suppression score in test [7] of 0.99. In addition, the parasite load remaining in test [8] is 89.9% (inactive). Moreover, in test [8], the viability came out at 69.9%. Besides, the red/green cell ratio (normalised) in [10] was 0.92 (inactive). The normalised cell number in test [10] (setting [19]) is 1.1; in [10] (setting [20]), 1.01. Also, in [11], the luciferase signal was 48 AU (inactive).

On to `O=c1c(O)c(-c2ccccc2)oc2ccccc12`, for which the inhibition in test [9] was 1.99% (inactive). Also, the red/green cell ratio (normalised) in test [10] is 0.97 (inactive). In addition, the normalised cell number worked out at 1.03 in test [10] (setting [19]) and 1 in test [10] (setting [20]). Further, the luciferase signal in test [11] is 24 AU (inactive).

Take `O=C1c2ccc(O)c(O)c2C(=O)c2c(O)ccc(O)c21`: the inhibition in test [1] is -8.08%; in test [9] it was 4.26% (inactive). Moreover, the score in [2] is 1.47. For the same compound, the cytochrome c release ratio in [4] was 0.18. For the same compound, in test [5], the inhibition of aggregation was 38.2%. Besides, the glutamate uptake change in test [6] is 32%. Besides, the aggregation suppression score in test [7] stood at 0.505. The red/green cell ratio (normalised) in [10] was 1.12 (inactive). Further, the normalised cell number in test [10] (setting [19]) amounted to 0.82; in test [10] (setting [20]), 0.92. The luciferase signal in [11] is 76 AU (inactive).

As for `O=c1[nH]c2cc(Cl)c(Cl)cc2[nH]c1=O`, in [9], the inhibition is 1.1% (inactive). Also, in test [10], the red/green cell ratio (normalised) is 1.09 (inactive). Further, the values for the normalised cell number in [10] (setting [19]) and in test [10] (setting [20]) were 0.94 and 1.02, respectively. The luciferase signal in [11] is 40 AU (inactive).

For `CCOC(=O)[C@H](CCc1ccccc1)N[C@H](C)C(=O)N1C2CCCCC2C[C@H]1C(=O)O` (stereo partly drawn), in [8], the parasite load remaining is 125% (inactive) and the viability is 94.3%. Besides, the inhibition in test [9] was 7.88% (inactive). Also, the red/green cell ratio (normalised) in [10] was 0.91 (inactive). Moreover, in test [10] (setting [19]), the normalised cell number was determined as 1.03. The compound also gave a normalised cell number in test [10] (setting [20]) of 0.93.

For `CCN1CCCC1CNC(=O)c1cc(S(N)(=O)=O)ccc1OC` (stereo not drawn), the inhibition in test [1] is 17.6%; in test [9], -9.64% (inactive). Further, the score in test [2] was 1.43. The rescue above control in [3] turned out to be 3.11. For the same compound, the cytochrome c release ratio in [4] came to 0.88. The inhibition of aggregation in [5] is 59.1%. Besides, the glutamate uptake change in [6] was -6.59%. In test [7], this compound returned an aggregation suppression score of 1.43. Besides, the parasite load remaining in test [8] was 39.8% (inactive) and 78.3% (inactive). Besides, the viability in test [8] is 52.6% and 93.4%. In addition, the result in test [12] and in [13] was inactive. The z-score was -0.0383 (inactive) and -0.359 (inactive) in [14] (setting [21]); 0.0677 and 0.0684 in test [14] (setting [22]); 0.32 (inactive) and 0.4 (inactive) and 0.185 (inactive) in [15]. Further, the luciferase signal in test [11] is 56 AU (inactive).

Take `NC(=O)c1cccc(N)c1`: the inhibition is -48.2% in test [1] and 10.1% (inactive) in test [9]. In test [2], this compound returned a score of 1.17. The compound also gave a rescue above control in test [3] of -8.42. Further, the cytochrome c release ratio in test [4] worked out at 1.08. In test [5], this compound gave an inhibition of aggregation of 86.1%. Besides, the glutamate uptake change in test [6] was found to be 20.1%. In [7], this compound yielded an aggregation suppression score of 1.37. In addition, the outcome in test [16], in [13], in test [17] and in test [18] was inactive. Besides, the z-score in [14] (setting [21]) was -0.453 (inactive) and -0.332 (inactive); in test [14] (setting [22]), 0.178 and -0.721; in test [15], 0.345 (inactive) and 1.35 (inactive). In addition, in test [11], the luciferase signal is 104 AU (inactive).

Consider `CC(C)=CCc1c2c(c3occ(-c4ccc(O)cc4)c(=O)c3c1O)C=CC(C)(C)O2`, for which the inhibition in test [9] was 8.7% (inactive). In addition, the red/green cell ratio (normalised) in test [10] was 1.02 (inactive). For the same compound, the normalised cell number in [10] (setting [19]) turned out to be 1.04; in test [10] (setting [20]), 1.06. For the same compound, the luciferase signal in test [11] was 392 AU (active).

(Values after PubChem BioAssay.)
